The list is not random: actives were taken first. Their share in the collection is about 4.2%.
hcDAF-12 act: H. contortus DAF-12 activation, primary screen. HEK293 hcDAF-12 lit1-tk-luc reporter, luminescence; 0% DMSO, 100% Δ7-dafachronic acid. activation, % at 6.8 µM. 370,000 compounds, 1.4% hits. AID 652067;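 active = activation above the mean of all tested compounds plus 3 SD, cut at about 5.5% in these data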;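 note: 100% = response to 3 µM Δ7-dafachronic acid high control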
ssDAF-12 act: S. stercoralis DAF-12 activation, primary screen | HEK293 ssDAF-12/GRIP1 lit1-tk-luc reporter, luminescence; % of 3 µM dafachronic acid response | activation, % at 6.8 µM | 370,000 compounds, 1% hits;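 active = activation above the mean over all tested compounds plus 3 SD, cut at about 0.9% in these data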;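 note: 0% = DMSO-only wells and 100% = 3 µM delta7-dafachronic acid wells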
Wnt act: activators of Wnt/beta-catenin signaling; Wnt/beta-catenin reporter cell assay, activator, plate reader; activation, % at 9.35 µM; 300,000 compounds, 1.2% hits; AID 743398; in the data active = activation above about 30%, passing the limit was not always enough;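 note: 0% = neutral control wells and 100% = positive control wells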
esBAF inh: blocks esBAF chromatin remodeling in mouse ES cells; 350,000 compounds, 2% hits; Bmi1-luciferase knock-in reporter, 24 h; 100% = twice the neutral-well signal; reporter increase, % at 12.5 µM; AID 602393; in the data active = activation above about 40%;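 note: 0% = median of the plate's neutral control wells and 100% = double that signal; a rise in the Bmi1 reporter signal indicates esBAF inhibition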
DAX1 StAR inh: blocks DAX1 repression of SF-1 activated StAR promoter | HEK293T StAR-luciferase reporter, SF-1/DAX-1 repression relief | 370,000 compounds, 1.1% hits | inhibition, % at 6.8 µM;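 active = inhibition above the mean over all tested compounds plus 3 SD, cut at about 3.6% in these data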;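 note: 0% = DAX-1 cells with DMSO and 100% = cells lacking DAX-1 with DMSO; higher inhibition means more luminescence from relief of DAX-1 repression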
hgDAF12 agonist: hgDAF-12 agonism, primary luciferase screen; HEK293 GAL4-hgDAF12 UAS-luciferase reporter, agonist luminescence; normalized to butyrate control; activation, % at 6.8 µM; 370,000 compounds, 1.8% hits; AID 687014;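 active = activation above a cutoff set at the mean of all screened compounds plus 3 SD, cut at about 10% in these data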;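 note: 0% = DMSO wells and 100% = sodium butyrate wells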
* marks the source's active call; other numbers are inactive results; ? = inconclusive; / = no result given; ! = not active in a repeat.

SMILES	hcDAF-12 act	ssDAF-12 act	Wnt act	esBAF inh	DAX1 StAR inh	hgDAF12 agonist
O=C1/C(=C/c2cccs2)SC(=S)N1CCC(=O)N1CCCCC1CCO (stereo not given)	2.6	0.2	8.5	59.5*	0.1	8.4
c1ccc(-c2nc3ccccn3c2-c2ccccc2)cc1	-1.0	-2.0	42.6*	/	-0.6	-1.2
O=C(CCc1ccccc1)NC(=S)Nc1cccc(C(=O)O)c1	2.1	0.0	25.1	24.1	4.0*	8.7
COc1c(Cl)cnn(-c2cccc(C)c2)c1=O	-0.6	-0.5	0.1	-0.8	0.1	0.3
Cc1ccc(OCC(=O)O/N=C(\N)c2cccc([N+](=O)[O-])c2)cc1C	6.0*	-0.1	-1.8	/	0.1	2.6
N#Cc1cc2c(nc1SCC(=O)Nc1nccs1)CCCCC2	11.4*	1.0*	-0.3	-5.2	7.7*	21.1*
c1ccc2cc(Cn3ccc4ccc(-c5ccc6cc[nH]c6c5)cc43)ccc2c1	2.7	1.2*	/	/	-0.6	0.0
CC(=O)OCc1ccc(C2=CC(=O)CC(C)(C)C2=O)cc1	-1.4	-1.2	-0.6	2.2	1.2	4.5
Nc1nc(-c2ccc3c(c2)CCO3)cs1	1.1	-0.6	34.3*	/	0.3	1.6
O=[N+]([O-])c1ccccc1C=NN1CCCCCC1	2.7	-0.7	7.7	46.7*	-0.9	1.0
O=C(Nc1ccccc1F)Nc1cccc2ccc(O)cc12	6.2*	0.2	4.6	24.6	-0.3	-0.4
CO[C@@H]1CN(C)C(=O)c2cc(NC(=O)c3cc(C)on3)ccc2OC[C@@H](C)N(S(=O)(=O)c2cccc(F)c2)C[C@H]1C	/	/	/	9.7	/	/
CN1c2ccc(-c3ccccc3)cc2[C@@H]2[C@@H](CCN2C(=O)Nc2ccccc2F)[C@@H]1CO	/	/	/	-7.2	/	/
COc1cc(/C=N/Nc2ccccn2)ccc1OCC(C)C	1.6	-0.8	7.4	?	2.8	10.5*
Cc1nn(-c2nc3ccccc3s2)c(C)c1Oc1ccccc1O	/	/	/	44.8*	/	/
COCC(=O)Nc1ccc2c(c1)[C@@H]1C[C@@H](CC(=O)NCC3CC3)O[C@@H](CO)[C@@H]1O2	/	/	/	-1.3	/	/
S=C(NCCc1ccccc1)N1CCN(C(=S)NCCc2ccccc2)CC1	-1.2	-0.9	-2.6	-2.3	0.6	-0.3
COc1ccc(NC(=O)CCCc2ccccc2)cc1OC	0.3	0.0	11.2	64.7*	0.8	8.8
O=C(NCCCCc1ccccc1)c1ccccc1F	-0.5	-0.7	1.7	18.8	-0.3	4.3
CCN(CC)CCOc1c(Br)ccc2c1sc1nc3n(c(=O)c12)CCC3	1.1	-0.2	0.7	18.8	0.3	6.0
Cc1cc2ncc(-c3ccc(Cl)cc3)c(N)n2n1	0.3	-0.3	12.5	62.0*	4.0*	7.6
CC(C)CC#Cc1ccc2c(c1)O[C@H](CN(C)C(=O)c1ccccn1)[C@H](C)CN([C@@H](C)CO)S2(=O)=O	/	/	/	5.5	/	/
CC1CCCCC1NC(=O)c1cc(Cl)nc2ccccc12 (stereo not given)	3.5	1.4*	-1.7	3.1	1.7	5.0
CN(CCCC1CCCC1)C(=O)c1cc(COc2ccc(F)c(F)c2)on1	0.6	-0.8	4.1	-0.1	-1.1	-0.2
CCCCNc1c(-c2ccc(-c3cccc(Cl)c3)cc2)nc2ccccn12	1.0	-0.1	?	18.8	1.6	11.0*!
SMILES	hcDAF-12 act	ssDAF-12 act	Wnt act	esBAF inh	DAX1 StAR inh	hgDAF12 agonist
CCN(C(=O)c1cc2c(=O)n3cccc(C)c3nc2s1)C1CCCCC1	1.1	0.3	-1.7	67.3*	-0.3	3.7
CO[C@@H]1CN(C)C(=O)c2ccc(NC(=O)Nc3ccc4c(c3)OCO4)cc2OC[C@H](C)NC[C@@H]1C	/	/	/	59.8*	/	/
O=C(Nc1ccc(Cl)cc1)Nc1ccccc1C(=O)NCc1ccco1	-1.9	-0.9	40.2*	17.7	0.9	-0.9
CNC(=O)c1ccsc1NC(=O)c1sc2ccccc2c1Cl	1.6	-0.8	?	42.8*	-1.3	3.9
COc1ccc(OCC(=O)Nc2nc3ccccc3[nH]2)cc1	2.1	-0.3	/	48.9*	1.5	2.9
Cc1ccc(C)c(NC(=S)NCCCN2CCOCC2)c1	-1.4	0.9*	-1.2	/	0.6	3.1
COc1ccccc1CNC(=O)C[C@@H]1C=C[C@H](NC(=O)CN(C)C)[C@@H](CO)O1	/	/	/	-1.6	/	/
CCOC(=O)c1c(NC(=O)Nc2ccccc2)sc(C)c1C	-0.9	-1.8	/	/	-0.3	0.9
CCn1c(=O)c(C(=O)NCc2ccccc2)c(O)c2ccccc21	0.6	-1.3	0.2	-1.2	-0.5	-1.0
CCN(CC)C(=O)COc1ccc(-c2ccccc2)cc1	2.2	-0.4	/	50.1*	-0.2	5.3
CCCN(C)C[C@H]1OCCCC[C@H](C)Oc2ccc(NS(=O)(=O)c3c(C)noc3C)cc2C(=O)N([C@@H](C)CO)C[C@H]1C	/	/	/	-7.0	/	/
c1ccc(-c2noc(-c3ccccc3-c3ccccc3)n2)cc1	-0.8	-0.9	-2.7	/	-0.2	-0.4
O=C(O)c1ccc(COc2ccccc2Cl)cc1	-1.5	-1.2	/	1.4	0.5	5.6
COc1ccc(NC(=O)N(C)C[C@@H]2OCCCC[C@@H](C)Oc3ccc(NC(=O)Nc4ccccc4)cc3C(=O)N([C@H](C)CO)C[C@H]2C)cc1	/	/	/	3.5	/	/
Cc1cc(C[n+]2cc(Br)ccc2N)c2ncccc2c1	-0.3	-1.0	40.6*	/	-1.0	0.2
Cc1noc(C)c1NC(=O)Nc1cccc2c1O[C@H](CN(C)C(=O)Nc1ccc(F)cc1)[C@@H](C)CN([C@H](C)CO)C2=O	/	/	/	1.7	/	/
C[C@H]1CN([C@@H](C)CO)C(=O)c2cc(NS(=O)(=O)c3ccccc3)ccc2O[C@H]1CN(C)S(=O)(=O)c1ccc(F)cc1	/	/	/	3.2	/	/
Cc1cc(C)c2c(n1)sc1c(=O)n(CC(=O)c3ccccc3)cnc12	0.1	-0.7	?	46.7*	0.1	-0.8
CO[C@H]1CN(C)C(=O)c2cc(NS(=O)(=O)c3ccccc3C)ccc2OC[C@H](C)N(C)C[C@@H]1C	/	/	/	-2.6	/	/
Nc1nc(CSC(=S)N2CCOCC2)nc(Nc2ccccc2)n1	6.1*	-1.2	45.0*	/	1.1	1.4
O=C(N[C@H]1CC[C@H](CCNC(=O)C2CCCC2)O[C@H]1CO)c1ccccn1	/	/	/	2.8	/	/
CC(=O)Nc1cc(C(=O)OCC(=O)c2ccc(C)cc2)ccc1C	3.1	-0.5	?	77.7*	1.0	8.2
O=C1Nc2ccccc2/C1=C/c1cccnc1	-1.8	-1.9	-1.6	/	-1.1	9.1
COc1ccc(C(=O)NCCCc2ccccc2)cc1	2.2	-0.2	2.9	/	2.2	10.6*
CC(C)C(=O)Nc1ccc2c(c1)C(=O)N(C)[C@H]1CC[C@@H](CC(=O)NCCCN(C)C)O[C@@H]1CO2	/	/	/	0.7	/	/
